# Screens deposited in PubChem BioAssay by several laboratories.
# Shown are actives, neighbours in structure and some others; about 0.82% of the full set was active somewhere.
# LANA DNA inh = blocks KSHV LANA C-terminal domain binding to DNA; MBP-C-LANA/FAM-LBS DNA binding, fluorescence polarization; inhibition, % at 9 µM; 0.078% of 340,000 active; AID 504423;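 active means highest replicate inhibition at or above 60% at 9 µM, even if other replicates fall short; inactive means all replicates below 60% inhibition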;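 further: 0% = neutral control wells and 100% = 4 µM acridine orange control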
# Keap1 Nrf2 FP = inhibitors of human Keap1-Nrf2 protein-protein interaction; Keap1 Kelch-Nrf2 peptide fluorescence polarization, 1536-well; AID 504523; 0.15% of 340,000 active; inhibition, % at 9.4 µM; in the data active means inhibition above about 12%;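 further: human Keap1 Kelch domain with fluorescein labeled Nrf2 9mer peptide probe; 0% = neutral control wells and 100% = peptide positive control; higher means more block of Keap1 binding to Nrf2 peptide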
# E coli Lon inh = inhibits E. coli Lon protease; purified E. coli Lon protease, fluorescence polarization; inhibition, % at 7.94 µM; 0.42% of 360,000 active; AID 602123; in the data active means inhibition above about 13%, passing the limit was not always enough;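 further: 0% = enzyme with probe and DMSO and 100% = no enzyme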
# Target sequence (P0A9M0 whole entry, looked up): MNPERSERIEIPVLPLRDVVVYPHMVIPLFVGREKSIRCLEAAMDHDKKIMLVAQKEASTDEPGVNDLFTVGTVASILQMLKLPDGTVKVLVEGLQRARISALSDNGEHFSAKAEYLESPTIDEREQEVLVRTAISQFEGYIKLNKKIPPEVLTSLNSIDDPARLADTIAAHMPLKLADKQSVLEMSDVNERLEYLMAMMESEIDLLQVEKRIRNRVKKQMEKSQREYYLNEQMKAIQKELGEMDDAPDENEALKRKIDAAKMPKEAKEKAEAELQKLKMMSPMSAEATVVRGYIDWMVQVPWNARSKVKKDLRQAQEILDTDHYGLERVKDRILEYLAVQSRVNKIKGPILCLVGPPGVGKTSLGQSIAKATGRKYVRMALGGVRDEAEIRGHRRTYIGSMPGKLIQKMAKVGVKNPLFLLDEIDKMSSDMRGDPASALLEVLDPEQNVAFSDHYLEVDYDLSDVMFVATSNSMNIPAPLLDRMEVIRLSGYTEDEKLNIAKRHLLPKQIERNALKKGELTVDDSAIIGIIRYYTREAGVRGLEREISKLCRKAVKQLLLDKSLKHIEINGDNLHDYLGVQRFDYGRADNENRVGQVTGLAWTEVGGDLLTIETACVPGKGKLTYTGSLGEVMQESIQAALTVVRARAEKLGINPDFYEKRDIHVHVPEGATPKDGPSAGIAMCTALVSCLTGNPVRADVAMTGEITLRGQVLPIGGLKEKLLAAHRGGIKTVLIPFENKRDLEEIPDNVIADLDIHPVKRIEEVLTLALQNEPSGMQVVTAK
# cardiac RTF act = cardiac RTF calcium sensitization; P19429+P45379; IANBD-labeled TnC RTF fluorescence at EC20 calcium; 0% EC20 calcium, 100% full calcium; activation, % at 7.2 µM; 0.24% of 340,000 active; AID 493008;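 active means activation above the mean over all tested compounds plus 3 SD, cut at about 30% in these data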;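 further: rise in fluorescence read as greater calcium sensitivity of cardiac thin filaments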
# Cardiac RTF inh = cardiac RTF calcium desensitization. inhibition, % at 7.15 µM. 0.12% of 340,000 active. IANBD-labeled cardiac RTF, Ca2+ fluorescence. P19429+P45379;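 active means inhibition above the mean inhibition of all tested compounds plus 3 SD, cut at about 17% in these data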;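 further: assay run at fixed EC70 calcium of 1.6 mM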
# RTF inh confirm = confirmation of inhibitors of cardiac thin filament calcium sensitivity; shares compounds with Cardiac RTF inh; reconstituted cardiac thin filaments, calcium sensitivity fluorescence; inhibition, % at 7.15 µM; 8% of 360 active; in the data active means inhibition above about 18%
# Numbers without * were called inactive; . = no result given.
SMILES,LANA DNA inh,Keap1 Nrf2 FP,E coli Lon inh,cardiac RTF act,Cardiac RTF inh,RTF inh confirm
O=C1NC[C@@H](CCCCN2CCN(CC3CCCCC3)C(=O)C2=O)N(CC2CCCCC2)C1=O,.,.,-2,.,.,.
N#C/C(=C/c1ccc(-c2ccccc2)o1)c1nc(-c2cccs2)cs1,3,-4,-356,93*,-43,.
Cc1ccc(C)c(OCCC(=O)NNC(=O)c2ccccc2)c1,1,-3,13,-2,17*,0
CC(=O)n1nc(-c2ccc(C)cc2)nc1NCc1ccco1,0,-6,9,-1,-28,.
CCCCCCCCCCC[C@@H](C[C@@H]1OC(=O)[C@H]1CCCCCC)OC(=O)[C@H](CC(C)C)NC=O,-1,4,-2,1,20*,-4
O=C(CSc1nnc(CNC(=O)c2ccc(F)cc2)o1)NCC1CCCO1 (stereo not given),-1,1,4,-5,27*,0
O=C(Nc1nnc(-c2ccccc2)o1)Nc1ccc(F)cc1F,1,1,-5,-7,17*,4
Cc1ccccc1OCC(=O)OCC(=O)NCCNC(=O)COC(=O)COc1ccccc1C,0,-2,0,-10,17*,0
O=C1C=CC2=C3c4cc(O)c(O)cc4CC3(O)COC2=C1O (stereo not given),107*,-8,12,-29,37*,34*
CCOC(=O)c1ccc(NC(=S)N(CCCN2CCN(CC)CC2)Cc2cccs2)cc1,1,0,1,-4,17*,-2
Cc1ccc(C)n1Cc1ccc(C(=O)O)cc1,114*,-4,-3,-35,71*,22*
O=C1CC(=O)N2N=C(c3ccc([N+](=O)[O-])cc3)SC2=N1,2,-5,3,-1,19*,-3
Cc1c(Cl)c([N+](=O)[O-])nn1CC(=O)NC(C)c1ccccc1 (stereo not given),-2,-1,6,-2,4,.
COc1cccc(C(C)NC(=O)c2ccncc2)c1 (stereo not given),1,-6,-6,5,-6,.
CC[C@@H](C(=O)[C@@H](C)[C@@H](O)[C@H](C)[C@@H]1O[C@@H]([C@@H](CC)C(=O)O)CC[C@@H]1C)[C@H]1O[C@]2(C=C[C@@H](O)[C@]3(CC[C@@](C)([C@H]4CC[C@](O)(CC)[C@H](C)O4)O3)O2)[C@H](C)C[C@@H]1C,-2,2,-4,2,20*,-2
CCOC(=O)CCCCCC(=O)Nc1ccc2c(c1)C(=O)N([C@@H](C)CO)C[C@H](C)[C@H](CN(C)C(=O)Nc1ccc(F)cc1)OCCCC[C@H](C)O2,.,.,-13,.,.,.
Cn1cccc1/C=C1/SC(=S)N(CC(=O)O)C1=O,-20,-61,-192,20,-27,.
CCc1oc2ccccc2c1C(=O)c1cc(Br)c(O)c(Br)c1,9,-2,1,-12,18*,1
O=C(O)c1ccc2nc(-c3ccco3)c(-c3ccco3)nc2c1,30,5,12,-30,47*,70*
COc1cc(CCC(=O)OCC(=O)Nc2c(Cl)cccc2Cl)cc(OC)c1OC,0,-3,-8,-1,-6,.
CCN(CC)C(=O)C1=C(C)N(CCCOC)C(=O)C(CC(=O)NC(c2ccccc2)c2ccccc2)C1 (stereo not given),.,.,0,.,.,.
Cc1ccc(C(=O)N2CCN(c3ccc(NC(=O)Cc4ccccc4)cc3)CC2)cc1,2,0,-5,3,18*,-5
C[C@@H](c1ccccc1)N1C[C@@H](COCc2ccccc2)Oc2cc(N3CCC[C@@H]3CO)ccc2S1(=O)=O,.,.,-7,.,.,.
COc1ccc(-c2cnc(N)nc2-c2ccc(OCc3ccccc3)cc2O)cc1,0,3,-3,-1,0,.
O=C(NCCc1cccc(C(F)(F)F)c1)C1CCC(=O)N(C2CC2)C1 (stereo not given),0,0,-1,7,-17,.
SMILES,LANA DNA inh,Keap1 Nrf2 FP,E coli Lon inh,cardiac RTF act,Cardiac RTF inh,RTF inh confirm
N#CC1=C(N)SC(N)=C(C#N)C1c1c(Cl)cccc1Cl,-4,-24,-231,11,-36,.
O=C(O)c1ccc(CNC(=O)c2ccccc2NC(=O)c2cccc([N+](=O)[O-])c2)cc1,0,3,-7,2,18*,-4
O=C1CCCCC(=O)[C@H](O)C[C@H](COCc2ccccc2)O1,.,.,3,.,.,.
N#Cc1cc2c(nc1SCc1ccccc1)CCCC2=O,2,-1,5,1,20*,0
O=C1C(Cl)=C(Nc2ccccc2)C(=O)c2ccccc21,2,3,-1,-11,-5,.
CCOc1ccc(OCCC(=O)Nc2cccc(S(=O)(=O)N3CCCC3)c2)cc1,-1,-3,7,-4,1,.
COc1ccccc1NC(=O)CC1C(=O)Nc2ccccc2N1C(=O)c1ccccc1 (stereo not given),1,1,-6,-3,0,.
Cc1ccc2c(c1)C(=O)CC(c1ccccc1)S2 (stereo not given),2,0,-16,0,4,.
COC(=O)[C@]12CCCCC=C1N(Cc1ccc(Cl)cc1Cl)C(=O)[C@H](CC(=O)N1CCN(C(=O)C3CC3)CC1)C2,.,.,-1,.,.,.
CC1(C)Cc2cccc(OCC(O)CNCc3ccccn3)c2O1 (stereo not given),0,-4,-10,-3,18*,2
Cc1c(Cl)c([N+](=O)[O-])nn1CC(=O)NCc1cccs1,-1,-2,10,11,18*,-3
Cc1cc(O)c(CN(C)C)c2c1C(=O)/C(=C/c1ccco1)O2,19,-5,-24,36*,-35,.
O=C(O)c1cn(Cc2ccccc2)nc1-c1cccnc1,0,-4,3,-2,2,.
CN1CCN(/N=C/c2ccc(Br)cc2)CC1,-1,0,12,-2,20*,-6
Cc1cc(NC(=O)CN2CCN(c3ncccn3)CC2)no1,0,-1,-8,1,21*,-2
CCOc1ccccc1-c1nc(-c2ccc(NC(=O)Cc3ccccc3OC)cc2)no1,-1,1,-1,1,18*,-4
O=C(CSc1nc(-c2ccccc2)nc2c1Cc1ccccc1O2)Nc1ccc(C(=O)O)cc1,1,-4,-5,-15,20*,2
Cc1ccc(N=Cc2nc(-c3ccc(C)cc3)oc2O)cc1,4,3,0,7,0,.
CCCOc1ccccc1C1NC(=O)NC(C)=C1C(=O)OCCOC (stereo not given),0,-3,5,7,19*,-1
CCCCCCCCN1C(=O)[C@H](CC(=O)N2CCCC2)C[C@@]2(C(=O)OC)CCCCC=C12,.,.,-3,.,.,.
CCOc1ccc(C(=O)CCC(=O)N2CCN(c3ncccn3)CC2)cc1,-4,2,-20,-2,-4,.
Cc1ccc(CSc2nnc(SCC(=O)N/N=C/c3c[nH]c4ccccc34)s2)cc1,-1,0,1,-7,23*,3
